Among the data in PubChem BioAssay (NCATS) are max response, outcome and Potency values, retold here.

A short description of test [1]: qHTS assay for small molecule antagonists of peroxisome proliferator-activated receptor delta signaling (AID 588535; active means well fitted inhibition curve with a large enough effect in the signal ratio, with a control signal flat, not every such curve was filed as active; the % refers to the signal ratio;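 on max response: cells co-treated with a PPAR-delta agonist as stimulator during compound exposure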). The following applies: HEK293T PPARd-UAS-bla, beta-lactamase FRET ratio, 18 h; 460 nm channel. The method in brief: (§1)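 Cells were seeded at 4000 per well in assay medium containing 2% charcoal/dextran FBS and held 5 hrs at 37 C. Compounds were then added for 18 hrs. CCF4 substrate was applied for 2 hrs at room temperature before fluorescence reading.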

For test [2], the target named is Peroxisome proliferator-activated receptor delta (Homo sapiens) (UniProt Q03181). The description is as above. The note with it: HEK293T PPARd-UAS-bla, beta-lactamase FRET ratio, 18 h; series mostly up to 76.7 µM. In short, it runs like this: as §1
Sequence of Peroxisome proliferator-activated receptor delta (Homo sapiens) (Q03181 whole entry, looked up): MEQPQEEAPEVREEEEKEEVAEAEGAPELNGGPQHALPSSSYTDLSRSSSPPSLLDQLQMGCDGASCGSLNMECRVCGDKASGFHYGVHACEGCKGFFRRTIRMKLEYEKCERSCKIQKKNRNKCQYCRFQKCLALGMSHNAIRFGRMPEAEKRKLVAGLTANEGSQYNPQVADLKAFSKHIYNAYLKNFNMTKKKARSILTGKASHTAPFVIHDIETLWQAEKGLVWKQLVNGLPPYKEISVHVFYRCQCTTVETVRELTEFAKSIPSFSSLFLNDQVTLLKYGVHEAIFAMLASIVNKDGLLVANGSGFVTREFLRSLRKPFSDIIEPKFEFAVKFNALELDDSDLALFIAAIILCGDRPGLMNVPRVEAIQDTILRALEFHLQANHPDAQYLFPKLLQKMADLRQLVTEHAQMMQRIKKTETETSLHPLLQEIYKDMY
The target of test [3] is Peroxisome proliferator-activated receptor gamma (Homo sapiens) (UniProt P37231). The test is described as follows: qHTS assay for small molecule agonists of peroxisome proliferator-activated receptor gamma signaling (AID 588536; active means well fitted curve in the direction sought with a large enough effect in the signal ratio, with a control signal flat, not every such curve was filed as active; the % refers to the signal ratio;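 further: 0% = DMSO basal wells and 100% = rosiglitazone at 2 µM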). The following applies: HEK293 PPARg-UAS-bla, beta-lactamase ratio, 16 h, percent of rosiglitazone response, DMSO as zero; series mostly up to 76.7 µM. In short, it runs like this:
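GeneBLAzer PPAR-gamma-UAS-bla HEK293 cells in 1% charcoal/dextran-treated FBS medium were treated 16 h at 37 C with compounds. Beta-lactamase activity was read by CCF4 ratio (460/530 nm). Response was normalized to 2 uM rosiglitazone (100%) and DMSO, then Hill-fitted for EC50 and efficacy.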
For orientation: Quantitative high-throughput screening tests each substance at several concentrations.

The target is the same in test [4]. As to the kind of experiment: qHTS assay for small molecule antagonists of peroxisome proliferator-activated receptor gamma signaling (AID 588537; active means well fitted inhibition curve with a large enough effect in the signal ratio, with a control signal flat, not every such curve was filed as active; the % refers to the signal ratio;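 further: reporter cells co-stimulated with 50 nM rosiglitazone agonist during compound treatment; % of control where 0% means no effect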). The following applies: HEK293 PPARg-UAS-bla, beta-lactamase ratio, antagonist mode; series mostly up to 76.8 µM. In short, it runs like this: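 Step one: plate 3000 HEK293 UAS-bla cells per well in medium with 1% stripped serum and hold 6-6.5 h at 37 C. Step two: add compound and 50 nM agonist for 16 h. Step three: CCF4 loading, fluorescence read.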

Test [5] concerns the target Vitamin D3 receptor (Homo sapiens) (UniProt P11473). The test is described as follows: qHTS assay for small molecule antagonists of vitamin D receptor signaling (AID 588541).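 Further: receptor activated by calcitriol during compound treatment; on the % scale 0 is the no-effect control and ±100 the full control effect.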 The note with it: HEK293T VDR-UAS-bla, beta-lactamase ratio, antagonist mode; series mostly up to 76.7 µM. In short, it runs like this: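 VDR-UAS-bla HEK293T cells in 2% charcoal-stripped FBS were stimulated with 1-alpha,25-dihydroxyvitamin D3 (3 nM final) plus compound for 16 h at 37 C. The beta-lactamase CCF4 readout was normalized to 50 nM agonist and DMSO, and Hill fits gave IC50.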

Test [6] is described as follows: qHTS assay for small molecule agonists of retinoid X receptor alpha signaling (AID 588544). The note with it: HEK293T RXRa-UAS-bla, beta-lactamase reporter, 18 h; 530 nm emission.
The target of test [7] is Retinoic acid receptor RXR-alpha (Homo sapiens) (UniProt P19793). Described as above. The following applies: HEK293T RXRa-UAS-bla, beta-lactamase reporter, 18 h; series mostly up to 76.7 µM.
Sequence of Retinoic acid receptor RXR-alpha (Homo sapiens) (P19793 whole entry, looked up): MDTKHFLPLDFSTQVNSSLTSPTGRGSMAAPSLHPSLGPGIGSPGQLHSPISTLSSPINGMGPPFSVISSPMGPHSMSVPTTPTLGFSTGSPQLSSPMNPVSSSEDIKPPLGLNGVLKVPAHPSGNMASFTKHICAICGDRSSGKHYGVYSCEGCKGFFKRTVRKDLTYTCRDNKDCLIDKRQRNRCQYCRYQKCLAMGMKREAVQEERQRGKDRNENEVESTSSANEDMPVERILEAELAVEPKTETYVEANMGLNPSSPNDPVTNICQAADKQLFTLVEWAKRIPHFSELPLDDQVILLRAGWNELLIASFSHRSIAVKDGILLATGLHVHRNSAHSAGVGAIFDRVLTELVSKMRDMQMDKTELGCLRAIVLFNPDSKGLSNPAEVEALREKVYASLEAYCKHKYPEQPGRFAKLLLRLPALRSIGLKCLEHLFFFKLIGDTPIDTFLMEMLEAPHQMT
Test [8] in a line: qHTS assay for small molecule antagonists of retinoid X receptor alpha signaling (AID 588546; active means well fitted inhibition curve with a large enough effect in the signal ratio, with a control signal flat, not every such curve was filed as active; the % refers to the signal ratio; further: potency means the concentration at half of the fitted maximal effect;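 on max response: cells stimulated with 9-cis-retinoic acid as agonist; on the % scale 0 is the no-effect control and ±100 the full control effect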). The note with it: HEK293T RXRa-UAS-bla, beta-lactamase ratio, antagonist mode; measured here: W530 green channel, cytotoxicity proxy. In short, it runs like this:
(§2)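 Beta-lactamase reporter inhibition, read as CCF4 fluorescence ratio (ex 405, em 460/530 nm) after 2 h at RT. HEK293T UAS-bla cells, 2500/well, were stimulated with 9-cis-RA at 500 or 100 nM final alongside test compound for 18 h at 37 C.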

In test [9] the target is Retinoic acid receptor RXR-alpha (Homo sapiens) (UniProt P19793). Described as above. The following applies: HEK293T RXRa-UAS-bla, beta-lactamase ratio, antagonist mode. In short, it runs like this:
as §2

Test [10] addresses Voltage-gated inwardly rectifying potassium channel KCNH2 (Homo sapiens) (UniProt Q12809). The test is described as follows: qHTS Assay for Small Molecule Inhibitors of the Human hERG Channel Activity (AID 588834; active means well fitted curve in the direction sought with a large enough effect; an effect the other way counts as inactive or inconclusive;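 further: top concentration of the series differs between compounds; on the % scale 0 is the no-effect control and ±100 the full control effect; lower thallium flux fluorescence means stronger hERG block; nearly all actives have a fitted effect of over 50% in size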). The note with it: U2OS BacMam hERG, FluxOR thallium flux fluorescence; series mostly up to 92.2 µM. In short, it runs like this: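 Blockade is seen as reduced FluxOR thallium-flux fluorescence in U2OS cells expressing hERG from a BacMam construct, in Opti-MEM with 2% FCS. Concentration-response data fitted to the Hill equation for AC50.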

Test [11] addresses Luciferin 4-monooxygenase (Photinus pyralis) (UniProt P08659). The test is described as follows: Biochemical firefly luciferase enzyme assay for NPC (AID 624030; active means well fitted curve in the direction sought with a large enough effect; an effect the other way counts as inactive or inconclusive;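 further: purified P. pyralis luciferase at 10 nM with luciferin and ATP substrate; 0% = DMSO and -100% = full luciferase inhibition by PTC124 control; nearly all actives have a fitted effect of over 70% in size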). The following applies: purified P. pyralis luciferase, luminescence, 5 min; series mostly up to 58.6 µM. The method in brief:
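Purified P. pyralis luciferase at 10 nM in 50 mM Tris Acetate (final), luminescence read within 5 minutes of enzyme addition to compounds. Activity normalised to PTC124 versus DMSO; concentration-response curves classed by r2, magnitude and activity.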

Test [12] can be described thus: S16 Schwann cell viability assay (CellTiter-Glo assay) (AID 624031; active means well fitted curve in the direction sought with a large enough effect; an effect the other way counts as inactive or inconclusive; further: potency means the concentration at half of the fitted maximal effect; nearly all actives have a fitted effect of over 70% in size). The following applies: S16 rat Schwann cells viability, 24 h; series mostly up to 57.5 µM. In short, it runs like this: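 Parental S16 cells, 24 h compound, 37 °C. ATP-luminescence viability; DMSO = 0% activity, empty wells as reference; curves classified by fit quality and efficacy.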

Values joined by “and” are separate entries in the source; they are usually repeats but may differ in a detail not shown here. Identical values can stand only once. Results filed as inconclusive are left out. Active and inactive are the calls of the source. Unless noted, the call rests on the fitted dose curve.

Sequence of Vitamin D3 receptor (Homo sapiens) (P11473 whole entry, looked up): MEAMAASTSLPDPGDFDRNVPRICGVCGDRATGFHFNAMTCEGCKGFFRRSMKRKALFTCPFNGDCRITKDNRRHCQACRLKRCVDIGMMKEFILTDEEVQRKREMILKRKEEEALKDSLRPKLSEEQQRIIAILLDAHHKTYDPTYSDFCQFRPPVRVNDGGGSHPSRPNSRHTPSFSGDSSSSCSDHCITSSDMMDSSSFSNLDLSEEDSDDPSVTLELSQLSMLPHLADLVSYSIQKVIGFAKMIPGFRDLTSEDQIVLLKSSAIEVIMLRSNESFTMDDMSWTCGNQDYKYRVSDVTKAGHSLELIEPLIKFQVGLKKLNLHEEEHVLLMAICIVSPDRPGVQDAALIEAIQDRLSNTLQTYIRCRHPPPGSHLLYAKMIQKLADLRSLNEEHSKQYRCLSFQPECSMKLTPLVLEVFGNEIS
Sequence of Luciferin 4-monooxygenase (Photinus pyralis) (P08659 whole entry, looked up): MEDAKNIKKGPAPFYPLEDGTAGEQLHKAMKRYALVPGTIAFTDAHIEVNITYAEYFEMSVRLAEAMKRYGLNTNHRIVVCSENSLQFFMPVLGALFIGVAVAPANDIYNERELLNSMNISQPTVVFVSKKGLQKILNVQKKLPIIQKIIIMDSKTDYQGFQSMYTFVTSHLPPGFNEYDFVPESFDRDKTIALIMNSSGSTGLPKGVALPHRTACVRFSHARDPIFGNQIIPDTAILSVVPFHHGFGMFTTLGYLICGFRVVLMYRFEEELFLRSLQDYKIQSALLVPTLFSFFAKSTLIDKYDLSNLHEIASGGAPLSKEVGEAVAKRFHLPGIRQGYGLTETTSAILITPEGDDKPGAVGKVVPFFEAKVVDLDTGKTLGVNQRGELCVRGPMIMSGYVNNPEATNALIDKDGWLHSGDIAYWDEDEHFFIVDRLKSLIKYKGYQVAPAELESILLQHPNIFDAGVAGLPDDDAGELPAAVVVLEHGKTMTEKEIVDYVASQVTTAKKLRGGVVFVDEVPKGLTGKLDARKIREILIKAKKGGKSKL
Sequence of Peroxisome proliferator-activated receptor gamma (Homo sapiens) (P37231 whole entry, looked up): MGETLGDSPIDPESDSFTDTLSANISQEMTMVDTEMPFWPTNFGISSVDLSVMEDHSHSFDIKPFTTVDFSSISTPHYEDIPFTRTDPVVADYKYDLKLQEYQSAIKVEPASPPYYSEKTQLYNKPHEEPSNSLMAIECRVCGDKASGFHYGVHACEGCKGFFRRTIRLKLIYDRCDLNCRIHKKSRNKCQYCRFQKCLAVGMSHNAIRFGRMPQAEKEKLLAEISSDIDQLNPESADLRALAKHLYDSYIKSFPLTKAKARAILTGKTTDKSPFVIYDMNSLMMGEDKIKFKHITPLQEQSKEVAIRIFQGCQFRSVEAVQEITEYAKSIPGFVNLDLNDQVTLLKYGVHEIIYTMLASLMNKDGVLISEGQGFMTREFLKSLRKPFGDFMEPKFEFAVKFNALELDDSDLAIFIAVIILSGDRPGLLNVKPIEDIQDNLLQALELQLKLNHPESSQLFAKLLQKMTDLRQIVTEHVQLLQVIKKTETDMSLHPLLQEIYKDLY
Sequence of Voltage-gated inwardly rectifying potassium channel KCNH2 (Homo sapiens) (Q12809 whole entry, looked up): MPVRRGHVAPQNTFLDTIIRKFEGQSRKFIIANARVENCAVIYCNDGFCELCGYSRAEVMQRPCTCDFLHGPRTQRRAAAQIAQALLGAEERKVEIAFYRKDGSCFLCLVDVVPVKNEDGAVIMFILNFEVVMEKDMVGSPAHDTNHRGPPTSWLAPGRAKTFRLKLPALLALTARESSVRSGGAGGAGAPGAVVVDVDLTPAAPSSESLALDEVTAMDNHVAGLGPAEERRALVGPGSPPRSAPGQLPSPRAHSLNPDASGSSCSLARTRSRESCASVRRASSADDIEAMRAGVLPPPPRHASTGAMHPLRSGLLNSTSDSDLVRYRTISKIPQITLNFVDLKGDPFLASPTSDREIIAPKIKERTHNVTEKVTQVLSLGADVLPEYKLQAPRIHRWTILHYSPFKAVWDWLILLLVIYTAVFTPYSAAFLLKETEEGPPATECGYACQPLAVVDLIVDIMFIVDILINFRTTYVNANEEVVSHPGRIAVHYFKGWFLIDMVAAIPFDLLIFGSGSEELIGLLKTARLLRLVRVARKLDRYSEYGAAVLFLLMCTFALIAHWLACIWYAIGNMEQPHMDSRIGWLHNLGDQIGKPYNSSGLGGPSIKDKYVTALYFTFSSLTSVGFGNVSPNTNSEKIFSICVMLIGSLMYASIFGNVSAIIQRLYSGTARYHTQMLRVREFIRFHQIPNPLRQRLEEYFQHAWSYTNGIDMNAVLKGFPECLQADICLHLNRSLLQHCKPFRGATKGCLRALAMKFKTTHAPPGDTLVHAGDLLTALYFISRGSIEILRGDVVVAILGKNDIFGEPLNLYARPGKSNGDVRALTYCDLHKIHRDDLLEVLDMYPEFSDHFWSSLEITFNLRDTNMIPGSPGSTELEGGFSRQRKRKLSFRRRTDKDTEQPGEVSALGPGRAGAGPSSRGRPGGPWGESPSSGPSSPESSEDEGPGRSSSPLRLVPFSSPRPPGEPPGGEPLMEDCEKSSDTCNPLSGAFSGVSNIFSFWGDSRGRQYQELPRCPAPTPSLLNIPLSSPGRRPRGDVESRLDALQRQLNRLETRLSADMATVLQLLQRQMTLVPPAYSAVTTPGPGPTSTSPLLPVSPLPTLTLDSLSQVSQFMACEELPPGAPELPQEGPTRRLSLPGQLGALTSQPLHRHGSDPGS

For `CC(C)C(C)(C)C(C)(C)C(C)(C)S`, the max response in test [1] was 5.05% and 21.4%; in test [6], -6.07% and -23.3%; in test [8], -12% and -14.7%; in test [9] it was 11.7% (inactive) and -0.658% (inactive). Moreover, the result in [2], in [3], in test [4] and in test [5] was inactive. For the same molecule, the Potency result in test [7], in test [10] and in test [11] was “inactive” each time.
For the molecule `CCCCCCCCCCCC[N+](C)(C)Cc1ccccc1`, the max response in test [1] is 29.6%. Further, the outcome in [2], in test [3], in [4] and in test [5] was inactive. Further, the Potency entry in test [11] is “inactive”.
For `Nc1cccc2c(N)cccc12`, the result in test [3] and in test [4] was inactive. The max response in test [6] is 9.18%; in test [8] it was 0.949% and -3.88%; in [9], -3.27% (inactive) and -4.14% (inactive). Moreover, the Potency result in test [7], in test [10] and in test [11] was “inactive” in each case.
`OCc1c[nH]c2ccccc12`: the result in test [3] and in [5] was inactive. For the same molecule, the max response in test [6] was 1.88%; in test [8] it was 2.29%; in test [9], -2.51% (inactive). Besides, the Potency entry in [7] and in [10] was “inactive” throughout.
For the molecule `OCCOCCN1CCN(C(c2ccccc2)c2ccc(Cl)cc2)CC1` (stereo not given), the result in test [3], in test [4] and in test [5] was inactive. Further, the figures for the max response in test [6], in test [8] and in test [9] were 11.6%, 2.38% and -14.3% (inactive), respectively. The Potency result in [7] and in test [11] was “inactive” in each case.
`c1ccc2occc2c1`: the outcome in [3] and in [5] was inactive. The max response in test [6] is -16.2%; in test [8], -13.5% and -7.35%; in test [9], 6.36% (inactive) and -5.03% (inactive). Besides, the Potency result in test [7], in [10] and in test [11] was “inactive” throughout.
As to `O=C(Oc1ccccc1)c1cccc(C(=O)Oc2ccccc2)c1`, the max response is 22.4% in test [1], 15.8% in [6], 0.814% in test [8] and -33.4% (inactive) in test [9]. For the same molecule, the result in test [2], in [4] and in test [5] was inactive. The Potency result in [7] is “inactive”.
Consider `Cc1ccc(O)cc1`, for which the max response was -30.2% in test [1], -3.32% in [6], -4.07% in test [8] and 9.57% (inactive) in test [9]. Also, the result in test [2], in [3], in [4] and in [5] was inactive. For the same molecule, the Potency result in test [7] and in test [10] was “inactive” throughout.
Turning to `CCN(CC)CCOc1ccc(/C(=C(\Cl)c2ccccc2)c2ccccc2)cc1`, in [8], the max response is -2.07%. For the same molecule, in [9], the Potency was 39.8 µM (active).
Turning to `C1=CC2C3C=CC(C3)C2C1` (stereo not given), the outcome in test [3] and in [5] was inactive. Further, the max response in test [6] is 15.9%. The Potency entry in [7], in test [10] and in [11] was “inactive” in each case.
`Oc1ccccc1`: the max response in test [1] was -6.84% and 11%; in [8], -7.3% and -10.8% and -13%; in [9], 17.6% (inactive) and -10.1% (inactive) and 2.32% (inactive). Further, the outcome in [2] and in [3] was inactive. In addition, the Potency result in [10] and in test [11] was “inactive” each time.
Regarding `CCCCCCCCCCCCCCCC[n+]1ccccc1`, the max response was 21.5% in test [1], 3.2% in [6], 11.3% in test [8] and -34.1% (inactive) in test [9]. Also, the outcome in test [2] and in test [3] was inactive. The Potency result in [7] and in test [11] was “inactive” in each case. Besides, in test [12], the Potency was 36.1 µM (active).
